Laboratory results from PubChem BioAssay.
Activity calls are given as the source filed them.

Columns and labels:
[1] = binders of probe aFSTL3 on microarray, primary screen, stem cell growth factor project, biochemical, small-molecule microarray, fluorescence 635/667 (AID 1064); details: higher = more signal;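 also: measures binding of the biotinylated anti-FSTL3 antibody to printed compounds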
[2] = binders from COS7 lysate, DM2A8 probe, primary screen, torsin A project, cell lysate, small-molecule microarray, fluorescence 635/667 (AID 1065); details: higher = more signal, COS7 lysate expressing mutant human TOR1A
[3] = binders of probe aFGF2 on microarray, primary screen, stem cell growth factor project, biochemical, small-molecule microarray, fluorescence 635/667 (AID 1067); details: higher = more signal;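 also: measures binding of biotinylated aFGF2 protein to printed compounds on slides; z-score merges feature fluorescence and signal-to-noise across triplicate slides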
[4] = binders of probe aFGF10 on microarray, primary screen, stem cell growth factor project, biochemical, small-molecule microarray, fluorescence 635/667 (AID 1071); details: higher = more signal;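 also: score merges 667 nm spot intensity and signal to noise from triplicate slides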
[5] = target: Neurogenic locus notch homolog protein 2 (Homo sapiens) (UniProt Q04721); test: Notch2 binders on small-molecule microarrays, primary screen, biochemical, small-molecule microarray, 635 nm fluorescence, stem cell growth factors (AID 1073); details: Notch2 binding, higher = more signal
[6] = target: Pro-neuregulin-1, membrane-bound isoform (Homo sapiens) (UniProt Q02297); test: NRG1 binders on small-molecule microarrays, primary screen, psychiatric disease protein project, biochemical, small-molecule microarray, fluorescence 635/667 (AID 1075); details: NRG1 binding, 635 nm fluorescence, higher = more signal;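 also: score combines 667 nm spot fluorescence with signal to noise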
[7] = system: Neuregulin-1 EGF-like domain; test: binders of neuregulin-1 EGF-like domain, primary screen, biochemical, small-molecule microarray, 635 nm fluorescence (AID 1081); details: small-molecule microarray binding, higher = more signal;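 also: binding of the protein to compounds printed on small-molecule microarray slides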
[8] = FRG1 promoter luciferase signal modulators, primary screen, FRG1 inhibition for FSHD, cell-based, C2C12 myotubes, firefly/Renilla luciferase, luminescence (AID 1084); details: higher = more signal, called active from +8 up or from −8 down
[9] = binders of probe aFST on microarray, primary screen, stem cell growth factor project, biochemical, small-molecule microarray, fluorescence 635/667 (AID 1086); details: higher = more signal;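 also: score merges 667 nm fluorescence with signal-to-noise of each printed compound spot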
[10] = binders of probe aHhip on microarray, primary screen, stem cell growth factor project, biochemical, small-molecule microarray, fluorescence 635/667 (AID 1087); details: higher = more signal;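 also: score merges spot fluorescence at 667nm with spot signal to noise ratio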
[11] = system: PRMT1 (protein arginine N-methyltransferase 1); test: PRMT1 binders on small-molecule microarrays, primary screen, biochemical, small-molecule microarray, 635 nm fluorescence (AID 1088); details: small-molecule microarray binding, higher = more signal;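 also: binding of Prmt1 protein to compounds spotted on small-molecule microarray slides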
[12] = yeast growth modulation, basal conditions, primary screen, YJM789 clinical isolate, OD600, 24 h (AID 1089);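 also: growth of clinical yeast isolate S. cerevisiae YJM 789 seeded 1000 cells per well; test concentration not given here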; details: S. cerevisiae YJM789 growth, higher = more signal, called active from +8 up or from −8 down
[13] = fission yeast growth modulation, primary screen, strain 972, OD600, 24 h, no modulator (AID 1090);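 also: basal condition with compound alone and no growth modifier present; test concentration not given here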; details: S. pombe 972 growth, higher = more signal, called active from +8 up or from −8 down
[14] = S. cerevisiae growth modulation with rapamycin, primary screen, strain BY4716, OD600, 96 h (AID 1091); details: higher = more signal, called active from +8 up or from −8 down; also: test concentration not given here
[15] = target: Torsin-1A-interacting protein 2 (Homo sapiens) (UniProt Q8NFQ8); test: LULL1 binders on small-molecule microarray, primary screen, cell lysate, human LULL1 lysate, 635/667 nm fluorescence (AID 1092); details: hLULL1 lysate binding, 635 nm fluorescence, higher = more signal;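 also: probe is lysate of COS7 cells overexpressing human LULL1; score merges per-feature 667 nm fluorescence with signal-to-noise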
[16] = E. coli growth modulation, two-sided OD650, primary screen, E. coli filamentation project, strain DRC41, 24 h (AID 1093); details: OD650, 24 h, higher = more signal, called active from +8 up or from −8 down;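 also: MC1000 strain lacking acrAB efflux and sulA so SOS filamentation is blocked; test concentration not given here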
[17] = small-molecule microarray binders of probe aLefty2, primary screen, biochemical, biotinylated probe, 635/667 nm fluorescence (AID 1094); details: higher = more signal;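 also: score merges spot fluorescence near 667 nm with spot signal-to-noise ratio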
[18] = system: Noggin (protein binding on small-molecule microarray); test: Noggin binders on small-molecule microarray, primary screen, biochemical, 635/667 nm fluorescence (AID 1095); details: 635 nm fluorescence, higher = more signal;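 also: score merges 667 nm feature fluorescence with signal to noise over triplicate slides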
[19] = target: Neurogenic locus notch homolog protein 3 (Homo sapiens) (UniProt Q9UM47); test: NOTCH3 binders on small-molecule microarray, primary screen, biochemical, 635/667 nm fluorescence (AID 1096); details: NOTCH3 binding, 635 nm fluorescence, higher = more signal
[20] = small-molecule microarray binders of probe aEGFR, primary screen, biochemical, biotinylated probe, 635/667 nm fluorescence (AID 1097); details: higher = more signal;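 also: probe is a biotinylated anti-EGFR antibody binding compounds printed on slides; score combines fluorescence near 667 nm and signal to noise of each spot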

Neurogenic locus notch homolog protein 2 (Homo sapiens), sequence (Q04721 whole entry, looked up, canonical isoform): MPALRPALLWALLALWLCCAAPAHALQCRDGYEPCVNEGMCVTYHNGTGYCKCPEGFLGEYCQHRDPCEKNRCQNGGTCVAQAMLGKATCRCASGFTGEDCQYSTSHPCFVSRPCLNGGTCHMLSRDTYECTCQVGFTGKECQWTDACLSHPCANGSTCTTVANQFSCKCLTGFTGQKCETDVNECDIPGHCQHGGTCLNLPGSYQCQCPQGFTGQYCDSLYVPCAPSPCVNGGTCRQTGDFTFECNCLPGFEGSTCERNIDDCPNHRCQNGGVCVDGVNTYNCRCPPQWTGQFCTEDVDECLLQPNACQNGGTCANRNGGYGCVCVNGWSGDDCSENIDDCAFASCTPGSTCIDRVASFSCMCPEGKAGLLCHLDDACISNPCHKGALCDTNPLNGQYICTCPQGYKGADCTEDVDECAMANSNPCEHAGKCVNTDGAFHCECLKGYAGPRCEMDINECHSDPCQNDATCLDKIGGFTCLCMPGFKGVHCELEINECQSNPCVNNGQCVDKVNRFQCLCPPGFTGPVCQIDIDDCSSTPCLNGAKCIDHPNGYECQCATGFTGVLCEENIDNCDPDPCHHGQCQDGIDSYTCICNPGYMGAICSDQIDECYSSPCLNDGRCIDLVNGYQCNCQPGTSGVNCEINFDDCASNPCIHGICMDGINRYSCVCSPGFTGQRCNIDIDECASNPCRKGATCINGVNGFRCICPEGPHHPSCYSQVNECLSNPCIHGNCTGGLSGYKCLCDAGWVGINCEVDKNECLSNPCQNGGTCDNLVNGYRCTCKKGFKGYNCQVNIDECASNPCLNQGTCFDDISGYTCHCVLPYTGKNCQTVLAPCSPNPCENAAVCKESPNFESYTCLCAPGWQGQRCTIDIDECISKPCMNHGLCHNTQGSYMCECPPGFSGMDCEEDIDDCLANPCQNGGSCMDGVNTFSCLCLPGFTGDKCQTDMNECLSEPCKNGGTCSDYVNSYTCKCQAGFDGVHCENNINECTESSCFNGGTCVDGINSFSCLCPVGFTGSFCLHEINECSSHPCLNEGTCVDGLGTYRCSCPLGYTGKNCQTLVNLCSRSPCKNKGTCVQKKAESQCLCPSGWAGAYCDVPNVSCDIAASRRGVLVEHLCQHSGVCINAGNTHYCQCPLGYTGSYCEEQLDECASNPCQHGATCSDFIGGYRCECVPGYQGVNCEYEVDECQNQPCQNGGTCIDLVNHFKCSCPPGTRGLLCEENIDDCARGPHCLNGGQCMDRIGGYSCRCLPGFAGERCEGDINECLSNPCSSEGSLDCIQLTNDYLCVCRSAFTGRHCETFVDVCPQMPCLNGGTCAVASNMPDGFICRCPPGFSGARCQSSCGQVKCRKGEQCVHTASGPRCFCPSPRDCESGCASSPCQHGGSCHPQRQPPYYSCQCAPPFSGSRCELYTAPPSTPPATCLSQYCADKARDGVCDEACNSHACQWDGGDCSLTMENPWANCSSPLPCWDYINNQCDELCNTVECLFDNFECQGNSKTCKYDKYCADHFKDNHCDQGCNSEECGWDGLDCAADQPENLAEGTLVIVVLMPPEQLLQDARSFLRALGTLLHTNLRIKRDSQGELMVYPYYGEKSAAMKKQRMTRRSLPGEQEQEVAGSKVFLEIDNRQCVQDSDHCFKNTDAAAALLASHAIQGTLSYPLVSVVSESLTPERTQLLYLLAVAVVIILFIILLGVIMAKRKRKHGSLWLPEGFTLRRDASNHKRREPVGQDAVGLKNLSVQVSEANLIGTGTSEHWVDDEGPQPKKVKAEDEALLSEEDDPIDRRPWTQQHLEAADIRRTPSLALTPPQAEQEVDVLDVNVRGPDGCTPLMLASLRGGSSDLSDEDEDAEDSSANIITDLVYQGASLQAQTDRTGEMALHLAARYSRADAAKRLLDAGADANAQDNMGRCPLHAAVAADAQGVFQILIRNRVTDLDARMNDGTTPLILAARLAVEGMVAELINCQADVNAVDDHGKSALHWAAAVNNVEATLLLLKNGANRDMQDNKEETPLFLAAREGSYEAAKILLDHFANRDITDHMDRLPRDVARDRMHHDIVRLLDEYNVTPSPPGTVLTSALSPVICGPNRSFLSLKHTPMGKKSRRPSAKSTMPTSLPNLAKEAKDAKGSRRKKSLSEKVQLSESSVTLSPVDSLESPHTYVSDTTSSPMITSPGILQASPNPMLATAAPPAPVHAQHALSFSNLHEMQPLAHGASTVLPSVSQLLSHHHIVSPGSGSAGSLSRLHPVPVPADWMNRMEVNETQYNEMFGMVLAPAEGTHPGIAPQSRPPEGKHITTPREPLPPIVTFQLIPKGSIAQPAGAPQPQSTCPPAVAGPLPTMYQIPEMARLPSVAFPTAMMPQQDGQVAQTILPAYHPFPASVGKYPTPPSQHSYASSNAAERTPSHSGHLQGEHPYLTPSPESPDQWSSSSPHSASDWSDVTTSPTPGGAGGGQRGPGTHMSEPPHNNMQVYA
Neurogenic locus notch homolog protein 3 (Homo sapiens), sequence (Q9UM47 whole entry, looked up): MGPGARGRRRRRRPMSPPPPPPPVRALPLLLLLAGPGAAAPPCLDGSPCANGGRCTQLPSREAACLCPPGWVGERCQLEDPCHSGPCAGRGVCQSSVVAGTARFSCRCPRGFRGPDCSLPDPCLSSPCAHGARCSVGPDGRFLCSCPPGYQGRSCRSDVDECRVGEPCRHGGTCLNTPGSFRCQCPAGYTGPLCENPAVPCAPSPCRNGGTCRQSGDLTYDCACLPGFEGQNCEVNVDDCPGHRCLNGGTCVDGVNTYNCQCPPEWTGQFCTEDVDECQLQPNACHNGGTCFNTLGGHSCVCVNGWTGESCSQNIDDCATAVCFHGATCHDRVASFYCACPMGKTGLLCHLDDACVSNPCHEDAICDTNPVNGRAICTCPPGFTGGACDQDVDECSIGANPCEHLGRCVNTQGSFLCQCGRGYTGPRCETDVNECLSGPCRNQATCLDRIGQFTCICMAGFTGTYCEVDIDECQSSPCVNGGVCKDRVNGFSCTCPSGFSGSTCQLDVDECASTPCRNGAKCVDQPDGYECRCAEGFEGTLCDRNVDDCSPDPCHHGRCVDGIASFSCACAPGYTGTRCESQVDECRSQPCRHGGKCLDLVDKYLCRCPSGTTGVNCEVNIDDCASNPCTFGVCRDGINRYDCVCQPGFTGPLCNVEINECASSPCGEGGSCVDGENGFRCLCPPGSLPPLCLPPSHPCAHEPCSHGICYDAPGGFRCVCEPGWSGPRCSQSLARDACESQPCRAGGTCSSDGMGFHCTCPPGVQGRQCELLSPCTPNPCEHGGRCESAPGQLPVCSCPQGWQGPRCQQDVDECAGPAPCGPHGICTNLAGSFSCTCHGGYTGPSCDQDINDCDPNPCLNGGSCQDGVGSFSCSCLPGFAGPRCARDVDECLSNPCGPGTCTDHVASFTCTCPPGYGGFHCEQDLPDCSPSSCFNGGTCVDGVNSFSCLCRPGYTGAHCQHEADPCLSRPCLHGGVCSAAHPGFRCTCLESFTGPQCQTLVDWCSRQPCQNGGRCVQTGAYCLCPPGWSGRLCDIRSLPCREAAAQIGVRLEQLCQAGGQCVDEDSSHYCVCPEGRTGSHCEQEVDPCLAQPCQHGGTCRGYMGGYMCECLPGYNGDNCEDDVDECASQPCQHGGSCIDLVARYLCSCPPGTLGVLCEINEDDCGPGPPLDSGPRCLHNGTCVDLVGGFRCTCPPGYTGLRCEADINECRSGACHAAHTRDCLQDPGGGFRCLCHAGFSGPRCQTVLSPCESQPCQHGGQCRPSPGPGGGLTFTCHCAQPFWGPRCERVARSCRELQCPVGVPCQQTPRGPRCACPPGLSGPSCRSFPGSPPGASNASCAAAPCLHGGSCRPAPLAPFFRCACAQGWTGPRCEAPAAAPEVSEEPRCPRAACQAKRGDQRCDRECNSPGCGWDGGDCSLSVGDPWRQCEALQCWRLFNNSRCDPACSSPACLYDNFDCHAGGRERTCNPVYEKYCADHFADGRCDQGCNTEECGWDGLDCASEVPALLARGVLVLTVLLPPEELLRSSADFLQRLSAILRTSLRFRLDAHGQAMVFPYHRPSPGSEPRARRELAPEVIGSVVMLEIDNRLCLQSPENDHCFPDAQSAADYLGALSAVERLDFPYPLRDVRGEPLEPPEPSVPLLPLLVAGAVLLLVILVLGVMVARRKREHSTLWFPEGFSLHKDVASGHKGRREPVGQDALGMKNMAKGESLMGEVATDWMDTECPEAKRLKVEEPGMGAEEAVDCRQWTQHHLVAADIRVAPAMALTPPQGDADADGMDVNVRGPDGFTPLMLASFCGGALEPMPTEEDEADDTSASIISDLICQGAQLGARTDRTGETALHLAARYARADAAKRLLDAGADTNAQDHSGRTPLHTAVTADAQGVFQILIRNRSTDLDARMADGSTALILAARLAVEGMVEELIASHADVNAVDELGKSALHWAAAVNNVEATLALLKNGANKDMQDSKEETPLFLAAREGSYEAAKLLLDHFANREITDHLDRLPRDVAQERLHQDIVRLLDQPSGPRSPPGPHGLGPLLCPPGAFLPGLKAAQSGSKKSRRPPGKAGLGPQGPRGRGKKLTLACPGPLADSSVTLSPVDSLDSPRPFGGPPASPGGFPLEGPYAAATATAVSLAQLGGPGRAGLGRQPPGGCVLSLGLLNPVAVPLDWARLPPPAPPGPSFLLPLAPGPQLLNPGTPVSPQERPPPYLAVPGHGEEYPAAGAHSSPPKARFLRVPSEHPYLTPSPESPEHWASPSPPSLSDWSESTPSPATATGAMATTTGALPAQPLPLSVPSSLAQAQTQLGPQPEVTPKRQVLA

Compound: CCOC(=O)C[C@H]1[C@H](OC(=O)c2cc3ccccc3oc2=O)[C@@H](NC(=O)Cc2ccc(OC)cc2)c2cc(OCCCO)ccc2N1C(=O)c1ccc2ccccc2n1
- composite z-score [1]: -0.19
- composite z-score [2]: 0.648
- composite z-score [3]: -0.127
- composite z-score [4]: 0.403
- composite z-score [5]: 0.848
- composite z-score [6]: 0.35
- composite z-score [7]: 0.996
- z-score [8]: -1.07 (inactive)
- composite z-score [9]: 0.0814
- composite z-score [10]: -0.123
- composite z-score [11]: 0.268
- z-score [12]: -0.724 (inactive)
- z-score [13]: -0.138 (inactive)
- z-score [14]: -0.0607 (inactive)
- composite z-score [15]: 0.773
- z-score [16]: 1.31 (inactive)
- composite z-score [17]: -0.11
- composite z-score [18]: 0.68
- composite z-score [19]: 1.15
- composite z-score [20]: -0.0241

Compound: C[C@@H]1NC(=O)[C@@]23C(=O)N[C@@H](Cc4ccccc4)C2[C@H](C)[C@@]2(C)O[C@H]2C3/C=C/C/C=C\CNC(=O)[C@@H]2CCCN2C1=O (stereo not given in full)
- composite z-score [1]: -0.301
- composite z-score [2]: 0.009
- composite z-score [3]: -0.158
- composite z-score [4]: 0.139
- composite z-score [5]: -0.355
- composite z-score [6]: -0.365
- composite z-score [7]: 0.519
- z-score [8]: 0.251 (inactive)
- composite z-score [9]: -0.276
- composite z-score [10]: -0.249
- composite z-score [11]: -0.422
- z-score [12]: -0.498 (inactive)
- z-score [13]: -0.409 (inactive)
- z-score [14]: -0.524 (inactive)
- composite z-score [15]: -0.516
- z-score [16]: -0.874 (inactive)
- composite z-score [17]: -0.132
- composite z-score [18]: -0.044
- composite z-score [19]: -0.526
- composite z-score [20]: -0.266

Compound: COC1OC[C@]2(C)[C@H]3C4=C(CN2C(=O)OC(C)(C)C)[C@H](C)C(CO)C(CO)C4CC[C@@H]13 (stereo not given in full)
- composite z-score [1]: 1.99
- composite z-score [2]: 0.473
- composite z-score [3]: 0.236
- composite z-score [4]: 0.557
- composite z-score [5]: 1.79
- composite z-score [6]: 1.82
- composite z-score [7]: 1.25
- z-score [8]: 2.38 (inactive)
- composite z-score [9]: 1.85
- composite z-score [10]: 1
- composite z-score [11]: 1.18
- z-score [12]: 0.58 (inactive)
- z-score [13]: 1.22 (inactive)
- z-score [14]: 0.867 (inactive)
- composite z-score [15]: 3.44
- z-score [16]: -0.172 (inactive)
- composite z-score [17]: 0.858
- composite z-score [18]: -0.05
- composite z-score [19]: 0.96
- composite z-score [20]: 0.187

Compound: CCOC(=O)C[C@H]1[C@H](OC(=O)c2cc3ccccc3oc2=O)[C@@H](NC(=O)c2ccc(-c3ccccc3)cc2)c2cc(OCCCO)ccc2N1C(=O)c1ccccc1
- composite z-score [1]: -0.561
- composite z-score [2]: 1.07
- composite z-score [3]: 0.0407
- composite z-score [4]: 0.731
- composite z-score [5]: 1.36
- composite z-score [6]: 0.687
- composite z-score [7]: 1.31
- z-score [8]: 0.335 (inactive)
- composite z-score [9]: 0.497
- composite z-score [10]: 0.102
- composite z-score [11]: 1.02
- z-score [12]: 0.11 (inactive)
- z-score [13]: -1.64 (inactive)
- z-score [14]: 0.117 (inactive)
- composite z-score [15]: 1.21
- z-score [16]: 1.56 (inactive)
- composite z-score [17]: -0.0367
- composite z-score [18]: 1.68
- composite z-score [19]: 1.09
- composite z-score [20]: 0.0526

Compound: [N-]=[N+]=Nc1ccccc1C[C@]1(C(N)=O)N=C(c2ccc(OCCCO)cc2)O[C@H]1c1ccccc1N=[N+]=[N-]
- composite z-score [1]: 0.12
- composite z-score [2]: 0.902
- composite z-score [3]: 0.0598
- composite z-score [4]: 1.05
- composite z-score [5]: 1.23
- composite z-score [6]: 1.42
- composite z-score [7]: 1.21
- z-score [8]: -1.08 (inactive)
- composite z-score [9]: 0.359
- composite z-score [10]: -0.0237
- composite z-score [11]: 1.55
- z-score [12]: -0.376 (inactive)
- z-score [13]: -1.28 (inactive)
- z-score [14]: -0.686 (inactive)
- composite z-score [15]: 2.89
- z-score [16]: -0.436 (inactive)
- composite z-score [17]: 0.546
- composite z-score [18]: -0.306
- composite z-score [19]: 0.877
- composite z-score [20]: 0.701

Compound: O=C(CS)NCCCCCNC(=O)[C@@H]1C[C@@H]2C(=O)N3CCC[C@H]3C(=O)N2[C@@H]1c1cccc(OCCO)c1
- composite z-score [1]: 0.511
- composite z-score [2]: 1.59
- composite z-score [3]: -0.106
- composite z-score [4]: 0.051
- composite z-score [5]: -0.377
- composite z-score [6]: 1.19
- composite z-score [7]: 1.43
- z-score [8]: 0.174 (inactive)
- composite z-score [9]: -0.599
- composite z-score [10]: -0.166
- composite z-score [11]: 1.07
- z-score [12]: 0.147 (inactive)
- z-score [13]: 0.793 (inactive)
- z-score [14]: -0.153 (inactive)
- composite z-score [15]: 2.74
- z-score [16]: -1.01 (inactive)
- composite z-score [17]: -0.0998
- composite z-score [18]: 0.102
- composite z-score [19]: 0.0995
- composite z-score [20]: -0.0828

Compound: C=CCC(OC(C)=O)[C@@H]1[C@@H](N(Cc2cc3ccccc3o2)C(=O)c2ccc(C)cc2)c2cc(OCCCO)ccc2N1C(=O)Cc1ccc(OC)cc1 (stereo not given in full)
- composite z-score [1]: -0.18
- composite z-score [2]: 0.0811
- composite z-score [3]: -0.0878
- composite z-score [4]: -0.0177
- composite z-score [5]: 0.0335
- composite z-score [6]: -0.433
- composite z-score [7]: -0.0742
- z-score [8]: 0.443 (inactive)
- composite z-score [9]: 0.277
- composite z-score [10]: -0.0645
- composite z-score [11]: 0.23
- z-score [12]: 0.0303 (inactive)
- z-score [13]: -0.841 (inactive)
- z-score [14]: -0.131 (inactive)
- composite z-score [15]: 0.692
- z-score [16]: 1.21 (inactive)
- composite z-score [17]: 0.0761
- composite z-score [18]: -0.0512
- composite z-score [19]: 0.233
- composite z-score [20]: -0.15

Compound: COc1cc2c(cc1OC)CN(C(=O)[C@@H]1[C@H]3C(=O)O[C@H](c4ccccc4)[C@H](c4ccccc4)N3[C@H](c3ccc(OCCO)cc3)[C@@]13C(=O)Nc1ccccc13)CC2
- composite z-score [1]: -0.164
- composite z-score [2]: 0.562
- composite z-score [3]: 0.0373
- composite z-score [4]: 1.01
- composite z-score [5]: 1.16
- composite z-score [6]: 1.42
- composite z-score [7]: 1.23
- z-score [8]: 2.03 (inactive)
- composite z-score [9]: 0.29
- composite z-score [10]: 0.0139
- composite z-score [11]: 1.54
- z-score [12]: 3.17 (inactive)
- z-score [13]: 1.16 (inactive)
- z-score [14]: 5.44 (inactive)
- composite z-score [15]: 3
- z-score [16]: 0.761 (inactive)
- composite z-score [17]: -0.126
- composite z-score [18]: 1.32
- composite z-score [19]: 1.15
- composite z-score [20]: 0.134

Compound: C=CCOC(=O)[C@H]1[C@@H]2C(=O)O[C@@H](c3ccccc3)[C@@H](c3ccccc3)N2[C@@H](c2ccc(OCCOC(=O)[C@@H]3C[C@@H]4C(=O)N[C@@H](CCCCNC(C)=O)C(=O)N4[C@@H]3c3ccc(O)cc3)cc2)[C@]12C(=O)Nc1ccc(I)cc12
- composite z-score [1]: -0.0041
- composite z-score [2]: 0.689
- composite z-score [3]: -0.0466
- composite z-score [4]: 0.892
- composite z-score [5]: 1.43
- composite z-score [6]: 1.23
- composite z-score [7]: 1.37
- z-score [8]: -0.553 (inactive)
- composite z-score [9]: 0.257
- composite z-score [10]: -0.323
- composite z-score [11]: 1.52
- z-score [12]: 1.29 (inactive)
- z-score [13]: 0.145 (inactive)
- z-score [14]: 4.21 (inactive)
- composite z-score [15]: 1.88
- z-score [16]: -0.289 (inactive)
- composite z-score [17]: 0.0594
- composite z-score [18]: 1.19
- composite z-score [19]: 0.981
- composite z-score [20]: 0.117
